Bioassay records (PubChem)
An excerpt weighted towards active compounds, which were near 1.1% of everything screened.
OPRM1-OPRD1 inv – inverse agonists of MOR-DOR heterodimerization, primary screen, cell-based, luminescence | Mu-type opioid receptor (Homo sapiens) + Delta-type opioid receptor (Homo sapiens), … | cell-based MOR-DOR heterodimer luminescence, inverse agonism | inhibition, % at 9.3 µM | actives 0.21% (n = 340,000); in the data active = inhibition above about 22%, passing the limit was not always enough
Target sequence (P35372 whole entry, looked up): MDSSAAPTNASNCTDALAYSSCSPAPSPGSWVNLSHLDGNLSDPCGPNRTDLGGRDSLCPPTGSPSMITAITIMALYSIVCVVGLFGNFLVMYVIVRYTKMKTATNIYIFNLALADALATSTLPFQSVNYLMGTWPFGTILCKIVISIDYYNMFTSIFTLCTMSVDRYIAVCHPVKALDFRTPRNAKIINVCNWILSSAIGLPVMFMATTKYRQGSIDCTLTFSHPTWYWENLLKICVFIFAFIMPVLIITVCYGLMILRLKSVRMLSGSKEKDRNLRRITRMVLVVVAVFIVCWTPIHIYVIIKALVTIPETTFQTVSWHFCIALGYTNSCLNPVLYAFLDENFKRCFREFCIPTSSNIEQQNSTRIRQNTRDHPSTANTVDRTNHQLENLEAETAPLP
Target sequence (P41143 whole entry, looked up): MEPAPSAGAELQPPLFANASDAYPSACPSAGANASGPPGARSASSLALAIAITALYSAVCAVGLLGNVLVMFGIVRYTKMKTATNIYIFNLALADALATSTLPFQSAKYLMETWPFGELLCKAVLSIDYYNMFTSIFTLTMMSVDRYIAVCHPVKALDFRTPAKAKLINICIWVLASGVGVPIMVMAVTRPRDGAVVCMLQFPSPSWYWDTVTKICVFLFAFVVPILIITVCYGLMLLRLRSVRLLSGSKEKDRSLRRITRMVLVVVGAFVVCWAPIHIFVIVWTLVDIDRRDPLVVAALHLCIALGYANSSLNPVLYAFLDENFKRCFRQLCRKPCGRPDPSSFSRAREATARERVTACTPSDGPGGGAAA
HTR5A ag ctr – HTR5A agonists in luminescence cell assay, primary screen, counter-screen for OPRM1-OPRD1 heterodimer agonist project, full-deck HTS; 5-hydroxytryptamine receptor 5A (Homo sapiens), P47898; cell-based; activation, % at 9.3 µM; actives 0.61% (n = 340,000); AID 504692, 2011; in the data active = activation mostly above about 9.5%, no sharp cut-off; inactive = mostly below about 7.6%
OPRM1-OPRD1 ag – agonists of OPRM1-OPRD1 heterodimerization, primary screen, cell-based, luminescence. Mu-type opioid receptor (Homo sapiens) + Delta-type opioid receptor (Homo sapiens), …. cells. activation, % at 9.3 µM. actives 0.3% (n = 340,000); in the data active = activation above about 18%
HTR5A inv ag – HTR5A inverse agonists in luminescence cell assay, primary screen, counter-screen for OPRM1-OPRD1 heterodimer inverse agonist project, full-deck HTS | HTR5A cell line, inverse agonism | inhibition, % at 9.3 µM | actives 0.083% (n = 340,000); in the data active = inhibition mostly above about 23%, no sharp cut-off; inactive = mostly below about 18%
MOR-DOR inv conf – inverse agonists of MOR-DOR heterodimerization, confirmation, cell-based, luminescence; AID 504900, 2011; shares compounds with OPRM1-OPRD1 inv; inhibition, % at 9.3 µM; actives 20% (n = 580); cells expressing OPRM1/OPRD1 heterodimer; in the data active = inhibition above about 32%
HTR5A inv count – HTR5A inverse agonists, counter-screen for OPRM1-OPRD1 inverse agonist project, cell-based, luminescence; shares compounds with OPRM1-OPRD1 inv; HTR5A-expressing cells, inverse agonism; inhibition, % at 9.3 µM; 580 tested, under 10 active; call rule not given here
Hits are given with their value; - = inactive; . = no result shown.

SMILES	OPRM1-OPRD1 inv	HTR5A ag ctr	OPRM1-OPRD1 ag	HTR5A inv ag	MOR-DOR inv conf	HTR5A inv count
Cc1ccc(NC(=O)c2ccc(CNS(=O)(=O)c3cccc(C(F)(F)F)c3)cc2)cc1	-	-	-	-	.	.
COc1ccc(CNC(=O)COC(=O)c2cc3ccccc3o2)cc1	-	-	-	-	.	.
COc1ccc(-c2noc3c2-c2nc(-c4ccccc4F)sc2CC3)cc1	-	-	-	-	.	.
COc1ccc(NC(=O)c2nc(S(=O)(=O)Cc3cccc(C)c3)ncc2Cl)c(OC)c1	35.0	-	-	-	-	-
O=C(NNC(=S)NC(=O)C12CC3CC(CC(C3)C1)C2)c1ccncc1	42.2	-	-	-	-	-
Cc1ccc(C(=O)COC(=O)CCC(=O)Nc2cc(Cl)ccc2Cl)cc1[N+](=O)[O-]	52	-	-	-	36	-
O=C(COC(=O)CN1C(=O)C(=O)c2ccccc21)OCN1C(=O)c2ccccc2C1=O	40	-	-	-	-	-
Cn1c(SSc2ccc(-c3cccnc3)n2C)ccc1-c1cccnc1	41	-	-	-	-	-
O=C(CCC(=O)OCC(=O)c1cccc([N+](=O)[O-])c1)NC1CCCCC1	62	-	-	-	-	-
O=C1CSC(=S)N1Cc1cccs1	-	-	-	-	.	.
CN(C)c1nc(=NCc2ccco2)ss1	65.9	-	-	-	-	-
O=C(CCC(=O)OCC(=O)c1cccc([N+](=O)[O-])c1)Nc1ccccc1Cl	77	-	-	-	-	-
COc1cc(/C=N/Nc2ccc(F)cc2F)cc(OC)c1O	32.2	-	-	-	-	-
CCOC(=O)c1ccc(-n2c(N)c(C(=O)NCc3ccco3)sc2=S)cc1	29.6	-	-	-	-	-
Cc1ccc([N+](=O)[O-])cc1N=C1C(=O)Nc2ccccc21	50	-	-	-	-	-
COc1ccc(-c2cc3c(nn2)-c2ccccc2C3=O)cc1	91	-	-	-	75	-
Cc1nc(-c2ccc(F)cc2)c(CC(=O)Nc2ccc(C)c(S(=O)(=O)N3CCOCC3)c2)s1	-	-	-	-	.	.
CN1C[C@@H]2[C@@H]3C(=O)N(Cc4ccccc4)C(=O)[C@@H]3[C@](C)(C1=O)N2C(=O)c1ccc(Br)cc1	-	-	-	-	.	.
COc1ccc(C2=NN(CN3C(=O)C(=O)c4ccccc43)C(c3ccc(C)cc3)C2)cc1 (stereo unspecified)	47	-	-	-	-	-
CN(C)S(=O)(=O)c1cccc(C(=O)Nc2ccccc2[N+](=O)[O-])c1	34	-	-	-	-	-
COc1cc(/C=C/C(=O)c2ccc(C)c([N+](=O)[O-])c2)cc(OC)c1O	20.3	-	-	-	-	-
O=C(CC1(O)C(=O)Nc2ccccc21)c1cccc(Br)c1 (stereo unspecified)	33	-	-	-	-	-
Cc1ccc(CNC(=O)CN(C(=O)N2CCN(C)CC2)S(=O)(=O)c2ccc(C)cc2)cc1	-	-	-	-	.	.
COc1cc(Br)c(/C=C/c2ccc3cccc(O)c3n2)cc1OC	-	-	-	-	.	.
O=C(OCC(=O)c1ccc(Cl)cc1Cl)c1ccccn1	50	-	-	-	-	-
SMILES	OPRM1-OPRD1 inv	HTR5A ag ctr	OPRM1-OPRD1 ag	HTR5A inv ag	MOR-DOR inv conf	HTR5A inv count
Cn1c(=O)n(CCCO)c(=O)c2c1nc1n2CCCN1Cc1ccccc1	-	-	-	-	.	.
Cc1ccc(-c2nc3cnccn3c2Nc2ccc3c(c2)OCO3)cc1	-	-	-	-	.	.
Cc1ccccc1NC(=S)NNc1ncc(C(F)(F)F)cc1Cl	46	-	-	-	33	-
N#C/C(=C1/C(=O)Nc2ccc(Br)cc21)c1ccccn1	49	-	-	-	-	-
CN(C)CCC(=O)N1C/C(=C/c2ccccc2)C(=O)/C(=C\c2ccccc2)C1	43	-	-	-	-	-
O=C1Nc2ccc(F)cc2C12Nc1ccccc1-c1nnc(SCc3ccccc3F)nc1O2 (stereo unspecified)	69	-	-	-	72	-
CCOc1ccc(NC(=O)c2cccc(NC(C)=O)c2)cc1S(=O)(=O)N1CCCC1	-	-	-	-	.	.
COc1cccc(CN2CCNC(=O)C2CC(=O)N(C)C2CCOCC2)c1OC (stereo unspecified)	-	-	-	-	.	.
O=c1[nH]c(C2CCN(S(=O)(=O)c3ccccc3F)CC2)nc2c1nnn2Cc1ccc(OC(F)(F)F)cc1	-	-	-	-	.	.
COc1ccc(CCCc2nnc(SCc3nc4ccccc4c(=O)[nH]3)n2C)cc1C	-	-	-	-	.	.
Cc1cccc(C(=O)NCC(=O)NC(C)c2ccc(-n3ccnc3)cc2)c1 (stereo unspecified)	-	-	-	-	.	.
Cc1cnc2c(c1)C(=O)c1ccccc1-2	-	-	-	-	.	.
CN(C)C(=O)c1cc(C(=O)c2ccccc2Br)c[nH]1	-	-	-	-	.	.
C[C@H](NC(=O)COc1ccccc1)C(=O)OCC(=O)c1cc2ccccc2o1	80	-	-	33	-	-
CCCOC(=O)c1ccc(NC(=O)c2cccc(S(=O)(=O)N3CCN(C(C)=O)CC3)c2)cc1	-	-	-	-	.	.
CON/C=N/C(=S)Nc1ncc(C(F)(F)F)cc1Cl	-	-	-	-	.	.
O=C1Nc2ccccc2C1=Nc1ccc2[nH]c3ccccc3c2c1	49	-	-	-	-	-
CC(=O)c1cccc(N=C2C(=O)Nc3ccccc32)c1	59	-	-	-	37	-
Cc1ccc(NC(=S)NNc2ncc(C(F)(F)F)cc2Cl)c(C)c1	49.4	-	-	-	-	-
OCC1(CCOc2ccccc2)CCN(CC2=Cc3cc(Cl)ccc3OC2)CC1	-	-	-	-	.	.
CN(C)CC1(C)Cc2ccsc2C1O (stereo unspecified)	-	-	-	-	.	.
CC(=O)c1ccc(NC(=O)COC(=O)c2nc(Cl)ccc2Cl)cc1	-	-	-	-	.	.
CC1(C)CC(=O)c2cc(C(=O)Nn3cnnc3)c(=O)n(-c3ccccc3)c2C1	-	-	-	-	.	.
COc1cccc([C@@H]2Oc3ccc(OC)cc3C(=O)[C@H]2O)c1	35	-	-	-	-	-
O=C(O)c1cc(Nc2cc(Cl)c3nonc3c2[N+](=O)[O-])ccc1O	-	-	-	-	.	.
SMILES	OPRM1-OPRD1 inv	HTR5A ag ctr	OPRM1-OPRD1 ag	HTR5A inv ag	MOR-DOR inv conf	HTR5A inv count
CC(=O)C(Sc1nn(C)c(=S)s1)C(=O)Nc1ccccc1 (stereo unspecified)	72.1	-	-	-	-	-
CCOc1ccc(S(=O)(=O)Nc2cccc(C)c2)c2cccnc12	-	-	-	-	.	.
COc1ccccc1NC(=O)COC(=O)CN1C(=O)C(=O)c2ccccc21	57	-	-	-	-	-
Cc1c(Cl)cccc1NC(=S)NNc1ncc(C(F)(F)F)cc1Cl	43	-	-	-	-	-
NC(=O)CN1C(=O)C(O)(CC(=O)c2ccccc2O)c2ccccc21 (stereo unspecified)	43	-	-	-	43	-
CC(C)(Oc1ccc(F)cc1)C(=O)OCC(=O)c1ccc(S(C)(=O)=O)cc1	58	-	-	-	-	-
Oc1c(C=Nc2ccccc2Cl)[nH]c2ccccc12	48	-	-	-	-	-
O=C1N=C(c2ccccc2)S/C1=C\c1cccs1	34	-	-	-	-	-
